Test in all cases: PBM binding z-score (relative to random genomic background probes); higher = stronger binding; sequences stand for … in GC…GCGATTGACAGCGTAGAATGAAGG
The test system of assay [1] is FXR:RXRa (NR concentration 270 nM, RXRa partner concentration 90 nM). The procedure, abridged:
(§1)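 Custom Agilent 4×180K protein-binding microarrays carried double-stranded probes. Their 34-nt variable regions held direct-repeat seeds, single-nucleotide variants, half-site ablations and random human genomic background sequences. Arrays were incubated 1 h with ligand-free nuclear receptor dimers in PBS pH 7.4, 2% milk, 0.02% Triton X-100, 1 mM DTT, 0.2 mg/mL BSA and 0.4 mg/ml salmon testes DNA. Antibodies against each partner (one per run) detected binding, and scanned fluorescence was regression-normalized. Binding z-scores use random background probes as reference.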

In assay [2] the test system is LXRa:RXRa (NR concentration 270 nM, RXRa partner concentration 90 nM). In short, it runs like this: as §1
In assay [3] the test system is LXRa homodimer (NR concentration 270 nM). In short, it runs like this:
as §1

Assay [4] concerns LXRb:RXRa (NR concentration 270 nM, RXRa partner concentration 90 nM). The procedure, abridged: as §1
In assay [5] the test system is LXRb homodimer (NR concentration 270 nM). The procedure, abridged: as §1
Assay [6] deals with PPARa:RXRa (NR concentration 270 nM, RXRa partner concentration 90 nM). The procedure, abridged:
as §1

Assay [7] has as its system PPARg:RXRa (NR concentration 180 nM, RXRa partner concentration 90 nM). The procedure, abridged: as §1
The subject of assay [8] is PPARg:RXRa 270nM:90nM, anti-RXR (NR concentration 270 nM, RXRa partner concentration 90 nM). In short, it runs like this:
as §1

Assay [9] relates to PPARg:RXRa 30nM:10nM, anti-RXR (NR concentration 30 nM, RXRa partner concentration 10 nM). In short, it runs like this:
as §1

Assay [10] deals with PPARg:RXRa 90nM:30nM, anti-RXR (NR concentration 90 nM, RXRa partner concentration 30 nM). The procedure, abridged: as §1
Assay [11] deals with PPARg:RXRa DBDmut IVT, anti-RXR (DBD mutation: RXRa K156A/R161A, NR concentration 270 nM, RXRa partner concentration 90 nM). The procedure, abridged:
as §1

Assay [12] deals with PPARg:RXRa IVT, anti-PPARg (NR concentration 270 nM, RXRa partner concentration 90 nM). The procedure, abridged: as §1
The subject of assay [13] is PPARg DBDmut:RXRa IVT, anti-PPARg (DBD mutation: PPARg1 K132A/R137A, NR concentration 270 nM, RXRa partner concentration 90 nM). In short, it runs like this: as §1
Assay [14] relates to PPARg DBDmut IVT, anti-PPARg (DBD mutation: PPARg1 K132A/R137A, NR concentration 270 nM). The procedure, abridged: as §1
Assay [15] relates to PPARg homodimer (NR concentration 180 nM). The procedure, abridged: as §1
The test system of assay [16] is PXR:RXRa (NR concentration 270 nM, RXRa partner concentration 90 nM). The procedure, abridged:
as §1

The test system of assay [17] is PXR homodimer (NR concentration 270 nM). The procedure, abridged:
as §1

For assay [18], the system named is RARa:RXR (NR concentration 270 nM, RXRa partner concentration 90 nM). The procedure, abridged:
as §1

The subject of assay [19] is RARa homodimer (NR concentration 270 nM). In short, it runs like this:
as §1

Assay [20] has as its system RARb:RXRa (NR concentration 270 nM, RXRa partner concentration 90 nM). The procedure, abridged: as §1

Take ATATGTAGGTTAGCTGGGGTAATTCAGACTAGGC: the PBM binding z-score in [1] came to 0.983; in assay [2], 0.79; in assay [3] it was 0.216; in [4], 1.28; in assay [5], 0.815; in [6], 2.91. The PBM binding z-score in assay [7] was 3.61; in assay [8] it was 3; in assay [9] it was 0.942; in assay [10], 2.01; in assay [11] it was 6.75; in assay [12], 6.17. For the same sequence, the PBM binding z-score stood at 1.99 in assay [13]; 1.76 in [14]; 0.916 in assay [15]; 1.12 in [16]; 0.0639 in assay [17]; 1.44 in assay [18]. Further, the PBM binding z-score was 0.818 in assay [19] and 1.02 in assay [20].

Consider TCATATAGGTAAATGCTAGGTGAGAGTCCGATCT, for which the PBM binding z-score in [1] was -0.733; in [2] it was 0.512; in assay [3] it was -0.251; in assay [4], 0.0109; in assay [5] it was -0.13; in [6], 1.05. For the same sequence, the PBM binding z-score is 0.622 in assay [7]; 1.86 in [8]; 3.39 in [9]; 2.64 in [10]; 3.83 in [11]; 2.57 in [12]. The PBM binding z-score came out at 0.808 in assay [13]; 0.825 in [14]; 0.0695 in [15]; 0.187 in assay [16]; 0.158 in [17]; 0.343 in assay [18]. The results for the PBM binding z-score in assay [19] and in assay [20] were 0.662 and 0.218, respectively.

Take ATCTCTAGGTAACCAAGTTCAGCGAATGCCGAAC: the PBM binding z-score in [1] turned out to be 0.438; in assay [2], 0.886; in [3] it was 0.803; in [4], 0.7; in assay [5], 0.602; in [6], 1.4. In addition, the PBM binding z-score in assay [7] came to 0.655; in [8] it was 1.07; in assay [9] it was 0.316; in [10], 0.524; in assay [11] it was 3.55; in assay [12], 2.95. Further, the PBM binding z-score in [13] amounted to 1.37; in assay [14], 0.686; in assay [15], 0.704; in assay [16], 2.02; in [17], 1.3; in assay [18], 1.04. Further, the PBM binding z-score is 0.165 in [19] and 1.34 in assay [20].

For the sequence TTACCAAGGTGAGCTGAGGTCGTCGATCCAACTC, the PBM binding z-score was 1.73 in assay [1]; 0.879 in [2]; -0.506 in assay [3]; 0.696 in assay [4]; -1.82 in [5]; 1.82 in assay [6]. Also, the PBM binding z-score in [7] was 0.26; in [8], 1.06; in [9] it was -0.186; in [10], 0.372; in assay [11], 0.887; in assay [12] it was 2.1. Besides, the PBM binding z-score in assay [13] is -0.228; in assay [14] it was -0.875; in [15], -0.188; in assay [16], 3.92; in [17], 0.167; in assay [18] it was 1.43. Also, the PBM binding z-score in [19] was -0.863; in assay [20], 1.8.

For CGAACTAGGCCAGAACAGGACAGTGAAGGATGAT, the PBM binding z-score in assay [1] was -0.345; in [2], -0.433; in assay [3] it was -0.144; in assay [4] it was -0.816; in [5], -0.951; in [6], 0.499. For the same sequence, the PBM binding z-score was 1.22 in [7]; 0.225 in assay [8]; 0.233 in [9]; 0.37 in assay [10]; 3.99 in assay [11]; 3.44 in assay [12]. In addition, the PBM binding z-score in assay [13] was 0.251; in assay [14], 0.0234; in [15], 0.0323; in assay [16], -0.123; in assay [17], -0.145; in [18] it was 0.379. Further, the PBM binding z-score in [19] came out at 0.0972; in [20], 0.171.

For the sequence TCTAGCAGGCCAGAAGGTCACTCAAGAGGTACGG, the PBM binding z-score in assay [1] is 1.61; in [2], 2.17; in assay [3], 0.0558; in [4], 1.8; in [5], -0.711; in [6] it was 3.04. Besides, the PBM binding z-score was 1.46 in [7]; 2.86 in assay [8]; 2.27 in assay [9]; 2.71 in [10]; 1.1 in [11]; 0.932 in [12]. The PBM binding z-score in [13] was -0.221; in assay [14], -1.25; in assay [15], 2.43; in assay [16] it was 2.79; in assay [17] it was -0.00251; in assay [18], 3.63. The PBM binding z-score was -0.201 in assay [19] and 3.28 in assay [20].

For the origin of these results see the supplement of paper PMC6555819.
